Results published in the supplement of paper PMC4237247.

system: HeLa; assay: percent cells in G2/M phase; higher = more G2/M arrest; details: 10 µM; 20 h; hit class: G2/M-phase inhibitor
Experimental: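 HTS of 79,827 drug-like compounds at 10 uM. HeLa cells in 384-well plates were treated for 20 h, fixed, stained with Vybrant DyeCycle Green and scanned on an Acumen eX3 cytometer to give per-well cell cycle profiles. Only G2/M hits (>=67% G2/M) are listed.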

| Structure (SMILES) | percent cells in G2/M phase [%] |
| --- | --- |
| CCN(CC)CCN1C(=O)C(=O)C(=C(O)c2ccccc2)C1c1ccccc1F (centres undefined) | 68.3 |
| O=C(CSc1nc2ccc([N+](=O)[O-])cc2s1)c1ccc(Cl)cc1 | 69.3 |
| CC(=O)Nc1ccc(Nc2nc(-c3c(C)nc4ccccn34)cs2)cc1 | 78 |
| COC(=O)Nc1nc2cc(Sc3ccccc3)ccc2[nH]1 [Fenbendazole] | 66.2 |
| COC(=O)Nc1nc2cc(C(=O)c3ccccc3)ccc2[nH]1 [Mebendazole] | 76.8 |
| COc1cc(-c2onc3ccc(Cl)cc23)cc(OC)c1OC | 78.1 |
| O=c1[nH]c(/C=C/c2ccccc2F)nc2ccccc12 | 76.3 |
| COc1ccc(/C=C/c2ccc3cccc(O)c3n2)cc1C | 71.7 |
| COc1ccccc1NC1=CC(=O)CC(c2ccccc2)C1 (centres undefined) | 70.1 |
| COc1cc(NS(=O)(=O)c2ccc(NC(C)=O)cc2)c(OC)cc1Cl | 71 |
| CC(=O)O[C@H]1C(=O)[C@@]2(C)[C@H]([C@H](OC(=O)c3ccccc3)[C@]3(O)C[C@H](OC(=O)[C@H](O)[C@@H](NC(=O)c4ccccc4)c4ccccc4)C(C)=C1C3(C)C)[C@]1(OC(C)=O)CO[C@@H]1C[C@@H]2O [Paclitaxel] | 75.7 |
| O=c1[nH]c(/C=C/c2ccccc2)nc2ccccc12 | 69.3 |
| COC(=O)Nc1nc2ccc(SC(C)C)cc2[nH]1 [Methiazole] | 72.9 |
| O=C(O)c1ccccc1SC1CC(=O)N(c2ccc(Br)cc2)C1=O (centres undefined) | 75.3 |
